Compounds with a hit are over-represented: about 2.2% of the library has one in this group of screens.
aSyn 5UTR inh: MLPCN primary screen, SNCA 5' untranslated region; alpha-synuclein 5'UTR reporter, inhibitor activity; inhibition, % (tested at 7.5 µM); 300,000 compounds, 0.82% hits; AID 1813; in the data active = inhibition above about 60%; inconclusive = no clear call, values can overlap the other calls;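 also: H4 neuroglioblastoma cells stably carrying SNCA 5'UTR luciferase fusion; 0% = DMSO wells and 100% = positive control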
Ba/F3 V617F tox: reduce viability of Ba/F3 cells dependent on JAK2V617F. Ba/F3 EpoR-JAK2V617F viability, ATP luminescence. inhibition, % at 5.6 µM. 220,000 compounds, 1.1% hits. AID 1446;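 active = inhibition above the campaign mean plus 3 SD over all tested compounds, cut at about 24% in these data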;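 also: cytokine-independent growth of Ba/F3 cells driven by EpoR plus mutant JAK2; 0% = DMSO-treated cells and 100% = JAK inhibitor I control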
KLF5 inh: inhibitors of KLF5 expression | DLD-1 KLF5 promoter-luciferase reporter, luminescence | inhibition, % at 5 µM | 290,000 compounds, 0.23% hits | AID 1700;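 active = inhibition above a per-plate limit of that plate's mean compound inhibition plus 3 SD, cut at about 60% in these data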;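 also: 0% = DMSO wells and 100% = LY294002 at 200 µM; higher means less KLF5 promoter-driven luciferase light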
IEC-6 tox: kills IEC-6 intestinal cells in KLF5 counter-screen. 290,000 compounds, 0.78% hits. IEC-6 cytotoxicity, luminescence viability. inhibition, % at 5 µM; in the data active = inhibition above about 22%;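 also: 0% = plate median of test compound wells and 100% = cytotoxic reference compound wells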
APP transl inh: APP translation inhibition; inhibition, % at 2 µM; SH-SY5Y APP 5'UTR-luciferase reporter, luminescence; 190,000 compounds, 0.82% hits;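 active = inhibition above a set limit, derived from the sample mean plus 3 SD, cut at about 45% in these data; inconclusive = one replicate passes the limit while the other fails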
BaF3 tox: parental Ba/F3 viability inhibition as JAK2V617F counter-screen; CellTiter-Glo ATP luminescence; inhibition, % at 5.6 µM; 220,000 compounds, 1.1% hits; AID 1486;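 active = inhibition above a per-campaign cutoff, the mean inhibition of all tested compounds plus 3 SD, cut at about 27% in these data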;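 also: 0% = DMSO wells and 100% = JAK Inhibitor I control wells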
The depositor's hits bear a star; u = inconclusive; x = no result shown.

SMILES	aSyn 5UTR inh	Ba/F3 V617F tox	KLF5 inh	IEC-6 tox	APP transl inh	BaF3 tox
O=C(Nc1ccccn1)c1ccc(C(=O)c2ccccc2)cc1	-108	x	x	x	x	x
COC(=O)c1ccccc1NC(=O)NCc1c(C)nn(C)c1C	x	-2	11	-2	-27	3
NC1=NC2=C(CCCC2)C2(CCCCC2)S1	77*	5	9	13	8	5
COc1cc(NC(=O)c2nccnc2N)cc(C(=O)Nc2cccc(C(F)(F)F)c2)c1	-6	x	x	x	x	x
COc1cnc(-c2ccccn2)nc1Oc1ccccc1	-47	-3	-8	0	8	7
Cc1cccc(Nc2nc(N)nc(CCl)n2)c1	-53	14	20	14	x	-3
c1ccc(CCNc2ncnc3ccccc23)cc1	-117	65*	-68	21	-89	68*
COc1ccc(NC(=O)CN2C(=O)NC(c3ccccc3)(c3ccccc3)C2=O)cc1OC	2	x	-9	-8	x	x
Cc1cc(C)cc(NC(=S)N=Nc2c(O)n(C)c3ccc(S(=O)(=O)N4CCOCC4)cc23)c1	63*	0	-11	4	38	-2
O=C(N/N=C/c1c(O)ccc2ccccc12)c1ccc[n+](CCO)c1	-4	1	-14	0	0	-2
Nn1c(=O)[nH]c2ccccc2c1=O	11	-1	-32	0	2	38*
COC(=O)c1c(C)[nH]c(-c2csc(N)n2)c1C	-6	17	-3	2	12	51*
O=C(Nc1nc(-c2ccccc2)cs1)C1COc2ccccc2O1 (stereo not given)	-31	1	4	2	3	3
CC(SC1=NCCN1S(C)(=O)=O)c1ccccc1 (stereo not given)	3	x	-7	2	x	x
COC(=O)c1ccc2nc(-c3ccc4c(c3)OCO4)cn2c1	95*	0	-95	-1	-90	5
Cc1cc(=O)oc2cc(OCC(=O)N3CC[C@@]4(O)CCCC[C@H]4C3)c(Cl)cc12	32	x	-6	3	x	x
Cc1cc(C(=O)N2CC=C(c3ccccc3)CC2)c2ccccc2n1	43	x	x	x	x	x
OC(COC(c1ccccc1)c1ccccc1)CN1CCOCC1 (stereo not given)	-9	-1	-4	-2	-8	81*
CCCCc1ccc(-c2ccc(C)cc2O)nc1	84*	2	-76	-1	-203	3
CCCc1cc(-c2nc(N)ncc2-c2csc(C)n2)c(O)cc1OC	23	-3	-4	0	5	2
OCC[C@@H]1C[C@@H](O)[C@H](O)[C@]2(CCc3ccccc3CO2)O1	6	x	-13	2	x	x
C=CCn1c(=O)c2ccccc2n2c(SCC(=O)NC)nnc12	-20	x	-29	0	x	x
Cc1ccc(C(=O)O/N=C/c2c(N3CCOCC3)n(C)c3ccccc23)cc1	77*	-3	8	-4	70*	3
CCC(C)NCC(=O)Nc1cc(S(=O)(=O)N(CC)c2ccccc2)ccc1Cl (stereo not given)	0	7	-1	-3	3	46*
O=c1oc(-c2cccs2)nc2ccccc12	-19	0	-10	4	-2	2
SMILES	aSyn 5UTR inh	Ba/F3 V617F tox	KLF5 inh	IEC-6 tox	APP transl inh	BaF3 tox
COc1ccc(-n2c(-c3ccc(Cl)cc3)c[n+]3c2CCc2ccccc2-3)cc1	-15	84*	0	10	-8	69*
CC[n+]1c(/C=C/c2c[nH]c3ccccc23)ccc2cc(C)ccc21	x	91*	17	10	-6	79*
COCCNC(=O)CN(C(=O)c1ccc(N2CCCC2)nc1)c1ccc(Cl)cc1	6	x	-39	-5	x	x
CSc1cccc(CN2CCCC(C(=O)Nc3cccc(-n4cccn4)c3)C2)c1 (stereo not given)	-23	x	11	-3	x	x
CCCCC(O)(c1ccc(F)cc1)C(CN1CCOCC1)c1ccc(Cl)cc1 (stereo not given)	13	x	-9	-5	x	x
C=C(C)CSc1nc2ccccc2[nH]1	-41	-2	-38	5	-16	89*
CNC(=O)NC(=O)COC(=O)c1ccccc1OCc1ccccc1	27	0	-10	1	0	4
Cc1ccccc1OCCn1cnc2c(N)ncnc21	-40	57*	-24	8	-2	33*
COc1cccc(CNC(=O)CCS(=O)(=O)c2ccc3c(c2)NC(=O)CO3)c1	99*	x	-10	0	x	x
CCC(C(=O)c1ccccc1)N(C(=O)c1ccccc1Cl)N1C(=O)C2C3C=CC(C3)C2C1=O (stereo not given)	12	-4	-16	0	-15	95*
O=C(NC1CCOCC1)C1CCC(=O)N(Cc2cccc(C(F)(F)F)c2)C1 (stereo not given)	5	x	-2	-1	x	x
Cc1ccc2oc(=O)c3cc(C(=O)NCCCN4C(C)CCCC4C)sc3c2c1 (stereo not given)	-18	x	-40	7	x	x
CCC(C(=O)NC(CC(=O)O)c1ccc(Cl)cc1)c1ccccc1 (stereo not given)	-11	x	-11	-1	x	x
COCCCNC(=S)N/N=C/c1ccc(O)cc1O	-7	-4	-12	-3	x	0
C[n+]1c2n(c3ccccc31)N=C(c1cc(C(C)(C)C)c(O)c(C(C)(C)C)c1)CS2	68*	99*	29	18	30	79*
COc1cccc(NC(=O)COC(=O)CC(NC(N)=O)c2ccc(Cl)cc2)c1 (stereo not given)	-6	-1	-19	-2	x	-7
Nc1ccc(-c2cnc(-c3ccc(N)cc3)nc2)cc1	-34	9	-59	6	-126	12
CCN(c1ccccc1)S(=O)(=O)c1ccc(C(=O)NCCCn2ccnc2)cc1	-33	-3	-12	5	12	1
NC(=O)c1ccc(SCC(=O)OCC(=O)NCc2ccco2)c([N+](=O)[O-])c1	-5	x	x	x	x	x
c1ccc(-c2cc(N3CCCCC3)ncn2)cc1	-135	-2	-58	6	-45	3
CC(C)CC(=O)Nc1ccc(C(=O)NNC(=S)NC(=O)C2CCCCC2)cc1	67*	2	-14	1	7	2
COc1cc(C(=O)N2CCN(c3ccc(C)cc3C)CC2)cc(OC)c1OC	28	37*	29	42*	76*	44*
CC(c1ccccc1)n1c(S(=O)(=O)O)nc2ccccc21 (stereo not given)	2	1	-16	0	0	58*
N#CC(Sc1ccccn1)c1ccc(Cl)cc1Cl (stereo not given)	-18	28*	-28	0	-6	40*
Cc1c(C(=O)C(=O)N2CC=C(c3ccccc3)CC2)c2ccccc2n1C	55	77*	38	47*	82*	28*
O=Cc1cccnc1SCc1ccccc1	-39	x	x	x	x	x
Cc1cc(Br)ccc1OCC(=O)NNC(=O)c1ccc(NC(=O)C2CC2)cc1	-22	-2	5	0	45*	3
CCN(C1CCCCC1)S(=O)(=O)c1ccc(S(=O)(=O)NCc2ccncc2)cc1	-8	45*	-6	18	-19	55*
Cc1cnc(NC(=O)c2cc3c(s2)CCCC3)s1	65*	-1	13	6	-173	2
CCOc1ccc2c(c1)[N+](C)(C)C(C)(C)C=C2C	-17	54*	-30	5	21	60*

Screening results deposited in PubChem by several laboratories.
